# Test results from the supplement of paper PMC10849652.
# Of roughly 7,900 targets only a part is listed; those with a hit were picked by preference. About 0.6% of all pairs of compound and target were hits. Values without a mark were called inactive.
# What was measured:
# Test in all cases: log2 fold change, soluble protein after heating vs DMSO (PISA); higher = thermal stabilisation; K562 cells, 10 uM, 30 min; active = over 0.2 and 3.5 SD of the protein, either way, in both replicates (recomputed)
# [1] = compound: NC(=O)Nc1cc(-c2cccc(F)c2)sc1C(=O)N[C@H]1CCCNC1
# Outline: (§1)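 Aliquots of K562 cells (2×10^6 cells/mL) treated with 10 μM compound for 30 min were heated for 3 min over 48°C-58°C. After pooling and extraction in PBS with 0.5% NP-40 at 4°C, soluble protein from a 21,000xg, 90 min spin was quantified by TMTpro 16plex LC-MS/MS with channel sums equalised. Thermal stability is expressed against control samples, from duplicates, as a log2 fold change.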
# [2] = compound: NC(=O)c1cnc(N[C@@H]2CCCC[C@@H]2N)nc1Nc1cccc(-n2nccn2)c1
# Outline: as §1
# [3] = compound: NC1(c2ccc(-c3nc4ccn5c(=O)[nH]nc5c4cc3-c3ccccc3)cc2)CCC1
# Outline: as §1
# [4] = compound: NCC(=O)Nc1ccc(-n2nc(C(F)(F)F)cc2-c2ccc3c(ccc4ccccc43)c2)cc1
# Outline: as §1
# [5] = compound: Nc1ccccc1NC(=O)c1ccc(CNC(=O)OCc2cccnc2)cc1 [entinostat]
# Outline: as §1
# [6] = compound: O=C(CCCCCCC(=O)Nc1ccccc1)NO [vorinostat]
# Outline: as §1
# [7] = compound: O=C(CCCCCCNC(=O)c1cnc(N(c2ccccc2)c2ccccc2Cl)nc1)NO [citarinostat]
# Outline: as §1
# [8] = compound: O=C(O)c1ccc2c(c1)nc(Nc1cccc(Cl)c1)c1ccncc12 [silmitasertib]
# Outline: as §1
# [9] = compound: O=C1NC(=O)C(c2cnc3ccccn23)=C1c1cn2c3c(cc(F)cc13)CN(C(=O)N1CCCCC1)CC2
# Outline: as §1
# [10] = compound: c1cc(OCCN2CCCCC2)cc(-c2n[nH]c3ccc(-c4nnc[nH]4)cc23)c1
# Outline: as §1
# [11] = compound: c1cn2cc(-c3ccc4cn[nH]c4c3)nc(Nc3ccc(N4CCOCC4)cc3)c2n1 [entospletinib]
# Outline: as §1
# Chain of UniProt P42785 (P42785 whole entry, looked up): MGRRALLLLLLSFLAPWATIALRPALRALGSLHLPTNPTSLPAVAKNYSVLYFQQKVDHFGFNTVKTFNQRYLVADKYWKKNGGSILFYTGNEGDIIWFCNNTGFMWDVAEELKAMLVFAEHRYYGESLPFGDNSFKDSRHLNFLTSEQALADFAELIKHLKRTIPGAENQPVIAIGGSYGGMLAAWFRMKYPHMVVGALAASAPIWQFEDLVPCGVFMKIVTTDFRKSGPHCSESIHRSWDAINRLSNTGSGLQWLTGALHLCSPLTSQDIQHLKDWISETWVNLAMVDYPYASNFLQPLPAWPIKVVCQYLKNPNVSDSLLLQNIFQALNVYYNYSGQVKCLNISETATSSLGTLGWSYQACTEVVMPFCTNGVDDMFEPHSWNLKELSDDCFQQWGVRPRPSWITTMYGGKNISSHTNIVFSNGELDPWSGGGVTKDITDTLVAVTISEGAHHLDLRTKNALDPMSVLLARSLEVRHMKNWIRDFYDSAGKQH
# Chain of UniProt O96013 (O96013 whole entry, looked up): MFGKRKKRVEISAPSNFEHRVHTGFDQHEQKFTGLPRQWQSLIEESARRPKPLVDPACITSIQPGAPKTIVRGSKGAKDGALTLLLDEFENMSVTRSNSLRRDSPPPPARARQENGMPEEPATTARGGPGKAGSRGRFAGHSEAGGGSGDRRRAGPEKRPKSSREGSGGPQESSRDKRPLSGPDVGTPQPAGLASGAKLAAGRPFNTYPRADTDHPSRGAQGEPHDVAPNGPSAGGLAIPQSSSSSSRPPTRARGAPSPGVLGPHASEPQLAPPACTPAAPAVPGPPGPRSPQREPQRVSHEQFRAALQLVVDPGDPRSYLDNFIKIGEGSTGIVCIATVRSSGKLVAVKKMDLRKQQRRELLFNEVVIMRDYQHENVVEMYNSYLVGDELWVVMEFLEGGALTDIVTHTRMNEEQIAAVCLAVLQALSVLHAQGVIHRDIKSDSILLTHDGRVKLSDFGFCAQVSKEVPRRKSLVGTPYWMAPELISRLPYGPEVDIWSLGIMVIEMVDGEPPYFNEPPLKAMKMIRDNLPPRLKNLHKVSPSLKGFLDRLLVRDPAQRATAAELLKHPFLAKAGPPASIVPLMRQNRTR
# Chain of UniProt O00232 (O00232 whole entry, looked up): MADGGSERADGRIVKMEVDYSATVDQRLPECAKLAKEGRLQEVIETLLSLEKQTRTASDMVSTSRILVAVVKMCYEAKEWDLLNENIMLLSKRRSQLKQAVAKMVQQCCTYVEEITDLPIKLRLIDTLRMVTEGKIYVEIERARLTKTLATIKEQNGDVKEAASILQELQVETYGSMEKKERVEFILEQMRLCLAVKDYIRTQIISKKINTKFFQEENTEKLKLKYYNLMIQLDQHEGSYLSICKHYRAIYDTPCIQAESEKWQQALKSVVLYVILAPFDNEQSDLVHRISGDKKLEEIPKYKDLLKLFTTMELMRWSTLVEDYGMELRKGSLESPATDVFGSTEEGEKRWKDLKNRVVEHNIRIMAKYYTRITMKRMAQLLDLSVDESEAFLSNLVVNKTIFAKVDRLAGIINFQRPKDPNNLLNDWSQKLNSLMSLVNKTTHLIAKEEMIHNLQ
# Chain of UniProt Q9NR12 (Q9NR12 whole entry, looked up): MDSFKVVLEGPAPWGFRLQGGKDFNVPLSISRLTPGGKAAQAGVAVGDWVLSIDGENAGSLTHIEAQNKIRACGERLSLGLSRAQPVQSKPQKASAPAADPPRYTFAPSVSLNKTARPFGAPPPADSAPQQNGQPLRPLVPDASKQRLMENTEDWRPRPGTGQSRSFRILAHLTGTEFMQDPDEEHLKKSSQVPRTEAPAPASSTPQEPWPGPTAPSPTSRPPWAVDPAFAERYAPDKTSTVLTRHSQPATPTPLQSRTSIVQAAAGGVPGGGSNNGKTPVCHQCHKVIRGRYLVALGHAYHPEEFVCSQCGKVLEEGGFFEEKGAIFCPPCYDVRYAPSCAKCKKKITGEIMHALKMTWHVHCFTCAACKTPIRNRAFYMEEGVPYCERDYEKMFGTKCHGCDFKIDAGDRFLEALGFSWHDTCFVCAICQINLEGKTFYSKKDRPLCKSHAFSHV
# Chain of UniProt P50897 (P50897 whole entry, looked up): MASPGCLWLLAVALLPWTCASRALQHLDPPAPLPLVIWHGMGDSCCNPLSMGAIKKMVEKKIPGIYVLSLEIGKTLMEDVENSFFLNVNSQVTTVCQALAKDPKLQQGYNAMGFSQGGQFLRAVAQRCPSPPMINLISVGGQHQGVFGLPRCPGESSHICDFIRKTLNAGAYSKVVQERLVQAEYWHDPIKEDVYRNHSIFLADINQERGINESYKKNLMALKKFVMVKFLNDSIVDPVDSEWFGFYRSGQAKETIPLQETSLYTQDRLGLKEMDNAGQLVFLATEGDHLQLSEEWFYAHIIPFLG
# Chain of UniProt P54619 (P54619 whole entry, looked up): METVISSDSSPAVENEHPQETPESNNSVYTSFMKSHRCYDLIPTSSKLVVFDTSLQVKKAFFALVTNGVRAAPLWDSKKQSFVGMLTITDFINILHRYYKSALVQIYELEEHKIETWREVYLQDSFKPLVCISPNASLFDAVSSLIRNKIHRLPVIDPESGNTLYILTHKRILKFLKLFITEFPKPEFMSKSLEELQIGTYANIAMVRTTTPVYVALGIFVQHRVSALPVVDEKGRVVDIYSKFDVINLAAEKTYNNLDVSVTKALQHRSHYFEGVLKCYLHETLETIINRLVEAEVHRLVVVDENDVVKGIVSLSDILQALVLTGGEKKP
# Chain of UniProt Q10713 (Q10713 whole entry, looked up): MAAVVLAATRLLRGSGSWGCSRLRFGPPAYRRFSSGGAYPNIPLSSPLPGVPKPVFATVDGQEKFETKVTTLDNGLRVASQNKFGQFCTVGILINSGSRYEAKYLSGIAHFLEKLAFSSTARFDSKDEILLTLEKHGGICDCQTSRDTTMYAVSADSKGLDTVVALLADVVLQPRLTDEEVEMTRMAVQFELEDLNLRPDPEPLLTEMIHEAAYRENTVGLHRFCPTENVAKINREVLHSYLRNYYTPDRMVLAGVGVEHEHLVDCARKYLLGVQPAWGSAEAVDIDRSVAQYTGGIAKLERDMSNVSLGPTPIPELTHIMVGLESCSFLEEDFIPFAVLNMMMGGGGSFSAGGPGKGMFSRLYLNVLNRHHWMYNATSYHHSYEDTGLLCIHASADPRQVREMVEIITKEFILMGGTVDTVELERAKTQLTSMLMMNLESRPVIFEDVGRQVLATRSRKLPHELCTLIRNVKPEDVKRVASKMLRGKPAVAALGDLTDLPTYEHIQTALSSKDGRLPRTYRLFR
# Chain of UniProt Q9P2B2 (Q9P2B2 whole entry, looked up): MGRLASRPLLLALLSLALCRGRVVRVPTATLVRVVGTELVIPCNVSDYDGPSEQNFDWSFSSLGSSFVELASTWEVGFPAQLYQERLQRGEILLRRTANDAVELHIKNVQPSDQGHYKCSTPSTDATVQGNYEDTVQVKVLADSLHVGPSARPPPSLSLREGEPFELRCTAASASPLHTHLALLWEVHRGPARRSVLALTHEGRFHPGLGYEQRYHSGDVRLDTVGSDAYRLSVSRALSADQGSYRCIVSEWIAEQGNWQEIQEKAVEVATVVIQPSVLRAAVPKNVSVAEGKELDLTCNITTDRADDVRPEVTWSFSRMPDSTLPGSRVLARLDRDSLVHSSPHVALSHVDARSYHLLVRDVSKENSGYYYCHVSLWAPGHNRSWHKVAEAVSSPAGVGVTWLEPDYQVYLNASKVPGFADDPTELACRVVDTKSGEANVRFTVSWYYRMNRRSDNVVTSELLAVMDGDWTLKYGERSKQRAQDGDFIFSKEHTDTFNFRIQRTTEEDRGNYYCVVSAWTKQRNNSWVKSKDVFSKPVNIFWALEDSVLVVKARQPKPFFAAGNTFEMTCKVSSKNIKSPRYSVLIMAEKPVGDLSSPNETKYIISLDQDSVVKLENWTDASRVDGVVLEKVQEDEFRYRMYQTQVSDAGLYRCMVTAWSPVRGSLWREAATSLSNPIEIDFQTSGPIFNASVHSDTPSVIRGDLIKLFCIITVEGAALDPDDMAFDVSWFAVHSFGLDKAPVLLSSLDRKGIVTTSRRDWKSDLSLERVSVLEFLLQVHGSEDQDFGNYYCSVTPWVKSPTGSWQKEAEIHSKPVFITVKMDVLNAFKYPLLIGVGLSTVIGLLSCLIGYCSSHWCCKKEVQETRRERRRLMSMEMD
# Chain of UniProt O96011 (O96011 whole entry, looked up, change not shown): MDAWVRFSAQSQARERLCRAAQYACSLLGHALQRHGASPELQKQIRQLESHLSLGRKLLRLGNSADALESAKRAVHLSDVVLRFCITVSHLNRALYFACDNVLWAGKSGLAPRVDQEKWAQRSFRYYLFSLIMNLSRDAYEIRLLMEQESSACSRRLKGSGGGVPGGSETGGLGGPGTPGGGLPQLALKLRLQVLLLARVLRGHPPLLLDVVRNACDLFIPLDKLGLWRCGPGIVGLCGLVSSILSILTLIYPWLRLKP
Target,log2 fold change [1],log2 fold change [2],log2 fold change [3],log2 fold change [4],log2 fold change [5],log2 fold change [6],log2 fold change [7],log2 fold change [8],log2 fold change [9],log2 fold change [10],log2 fold change [11]
PRCP (UniProt P42785),0.013,0.005,-0.106,0.008,0.035,0.005,0.028,0,-0.014,0.044,-0.062
PDLIM7 (UniProt Q9NR12),0.003,0.009,0.043,-0.042,0.011,0.082,0.037,-0.017,0.021,-0.026,0.012
PLIN2 (UniProt Q99541),0.019,-0.194,-0.353,-0.059,0.077,0.203,0.027,0.035,-0.046,-0.044,0.043
PRG4 (UniProt Q92954),-0.168,-0.113,-0.16,-0.068,-0.156,0.201,-0.015,0,-0.109,-0.097,-0.006
PMPCA (UniProt Q10713),-0.091,-0.059,-0.02,-0.053,-0.018,-0.016,0.017,-0.061,0.01,0.015,-0.046
PDPK1 (UniProt O15530),0.238 (active),-0.111,-0.314 (active),-0.061,0.034,0.108,0.038,-0.04,0.004,-0.019,-0.037
PEA15 isoform 2 (UniProt Q15121),0.021,-0.118,-0.103,0.016,0.075,-0.009,0.049,0.045,-0.067,-0.209,0.009
PCYT1A (UniProt P49585),-0.015,-0.093,-0.234,-0.066,0.033,0.086,0.081,0.022,-0.06,-0.002,0.017
PEX11B (UniProt O96011),0.095,0.052,-0.03,0.073,0.047,0.049,0.114,-0.031,0.035,0.024,-0.082
POLR2D (UniProt O15514),0.04,0.145,-0.016,0.022,-0.026,-0.133,-0.078,0.049,-0.015,-0.06,0.162
PRKAG1 isoform 3 (UniProt P54619),-0.105,-0.033,-0.069,-0.045,0.017,0.071,0.04,0.016,-0.042,-0.091,-0.018
PTGFRN (UniProt Q9P2B2),-0.115,0.083,0.013,0.014,-0.071,-0.055,0.021,-0.006,-0.007,-0.104,-0.007
POLD3 (UniProt Q15054),0.035,-0.143,-0.107,-0.108,0.134,-0.008,0.003,-0.022,-0.013,0.109,-0.054
PAK4 (UniProt O96013),0.048,0.388 (active),0.015,-0.038,-0.083,0.01,0.003,0.041,0.017,-0.039,-0.002
PLBD2 (UniProt Q8NHP8),-0.002,0.049,-0.091,-0.004,-0.008,-0.073,0.003,0.017,0.001,-0.006,-0.038
PIP4K2B (UniProt P78356),0.06,0.083,-0.053,0.118,0.096,0.053,-0.009,0.202,0.044,0.069,-0.04
PRKCB isoform 2 (UniProt P05771),-0.052,-0.037,-0.118,-0.058,0.045,0.02,0.041,0.032,-0.051,0.02,-0.012
PHKA2 (UniProt P46019),0.013,-0.112,-0.157,0.005,0.13,0.04,-0.046,0.001,-0.013,0.065,-0.043
PRKCG (UniProt P05129),-0.064,-0.043,-0.086,0.068,0.117,0.109,0.193,0.062,-0.229,0.082,0.044
PKM (UniProt P14618),0.01,-0.029,0.011,-0.025,-0.013,-0.009,0.016,-0.016,-0.032,-0.02,-0.04
POLD1 (UniProt P28340),-0.01,-0.027,-0.095,-0.007,0.005,-0.098,0.117,0.03,-0.122,-0.011,0.001
PSMD12 (UniProt O00232),-0.001,0.019,-0.061,0.05,0.001,0.003,-0.012,-0.024,0.045,-0.09,0.032
PTRHD1 (UniProt Q6GMV3),-0.02,0.037,-0.009,0.03,0.095,-0.099,0.026,-0.006,-0.065,-0.006,0.064
PKN2 (UniProt Q16513),-0.055,-0.134,-0.051,-0.021,0.105,0.023,0.073,0.01,-0.008,-0.086,0.007
PPT1 (UniProt P50897),-0.049,-0.095,-0.338 (active),-0.096,-0.03,-0.036,0.053,0.019,-0.041,-0.041,0.057
PIKFYVE (UniProt Q9Y2I7),0.029,-0.055,-0.256,-0.072,0.09,0.021,-0.047,0.006,-0.069,-0.08,0.003
PARL (UniProt Q9H300),0.025,-0.06,-0.07,-0.09,0.023,-0.07,0.054,0.032,-0.082,-0.017,0.018
